Several values for one entry are separate records, joined by “and”; a condition that tells them apart may be missing. Identical values can stand only once. Records with an inconclusive call do not appear. More than one record can exist for a structure, and the calls need not agree. Activity calls are given as the source filed them. Unless noted, calls follow the shape of the full dose curve.
Columns and labels:
[1] = Primary qHTS for Huh7 cytotoxicity: counterscreen for inhibitors of MERS-S pseudotyped particle cell entry (AID 1479147); details: outcome: dose series up to 57.1 µM unless noted
[2] = Primary qHTS for inhibitors of MERS-S pseudo-typed particle cell entry (AID 1479149); details: outcome: dose series up to 57.1 µM unless noted; also: nearly all actives have a fitted effect of over 60% in size
[3] = Primary qHTS for Vero E6 cytotoxicity: counterscreen for inhibitors of SARS-S pseudo-typed particle cell entry (AID 1479150); details: outcome: dose series up to 57.1 µM unless noted
[4] = Cytotoxicity counterscreen for inhibitors of SARS-CoV-2 cell entry (AID 1645845); details: outcome: dose series up to 57.1 µM unless noted; also: nearly all actives have a fitted effect of over 50% in size
Summary of the method: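 ATP-content luminescence (ATPLite 1step, 15 min RT) read after 48 h compound exposure of Expi293F cells stably expressing human ACE2; normalized to cells-only wells and media-only wells.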

[5] = Primary qHTS to identify inhibitors of SARS-CoV-2 cell entry (AID 1645846); details: SARS-CoV-2 pseudovirus cell entry assay, luminescence; activity change, negative = inhibition: at 57.1 µM (top of the series) unless noted; also: nearly all actives have a fitted effect of over 45% in size
Summary of the method: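 Entry measured by luciferase signal 48 h after adding SARS-CoV-2-S pseudotyped MLV particles to HEK293-ACE2 cells preincubated 1 h with compounds. Normalisation: bald particles and spike particles.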

[6] = target: Androgen receptor (Homo sapiens) (UniProt P10275); test: qHTS assay for small molecule agonists of androgen receptor signaling (AID 588515; active = well fitted curve in the direction sought with a large enough effect in the signal ratio, with a control signal flat; the % refers to the signal ratio; also: % is scaled to controls: 0 for no effect and ±100 for the full control effect); details: AR-UAS-bla HEK293, beta-lactamase ratio, agonist 16 h; stronger effect = higher value
Androgen receptor (Homo sapiens), sequence (P10275 whole entry, looked up): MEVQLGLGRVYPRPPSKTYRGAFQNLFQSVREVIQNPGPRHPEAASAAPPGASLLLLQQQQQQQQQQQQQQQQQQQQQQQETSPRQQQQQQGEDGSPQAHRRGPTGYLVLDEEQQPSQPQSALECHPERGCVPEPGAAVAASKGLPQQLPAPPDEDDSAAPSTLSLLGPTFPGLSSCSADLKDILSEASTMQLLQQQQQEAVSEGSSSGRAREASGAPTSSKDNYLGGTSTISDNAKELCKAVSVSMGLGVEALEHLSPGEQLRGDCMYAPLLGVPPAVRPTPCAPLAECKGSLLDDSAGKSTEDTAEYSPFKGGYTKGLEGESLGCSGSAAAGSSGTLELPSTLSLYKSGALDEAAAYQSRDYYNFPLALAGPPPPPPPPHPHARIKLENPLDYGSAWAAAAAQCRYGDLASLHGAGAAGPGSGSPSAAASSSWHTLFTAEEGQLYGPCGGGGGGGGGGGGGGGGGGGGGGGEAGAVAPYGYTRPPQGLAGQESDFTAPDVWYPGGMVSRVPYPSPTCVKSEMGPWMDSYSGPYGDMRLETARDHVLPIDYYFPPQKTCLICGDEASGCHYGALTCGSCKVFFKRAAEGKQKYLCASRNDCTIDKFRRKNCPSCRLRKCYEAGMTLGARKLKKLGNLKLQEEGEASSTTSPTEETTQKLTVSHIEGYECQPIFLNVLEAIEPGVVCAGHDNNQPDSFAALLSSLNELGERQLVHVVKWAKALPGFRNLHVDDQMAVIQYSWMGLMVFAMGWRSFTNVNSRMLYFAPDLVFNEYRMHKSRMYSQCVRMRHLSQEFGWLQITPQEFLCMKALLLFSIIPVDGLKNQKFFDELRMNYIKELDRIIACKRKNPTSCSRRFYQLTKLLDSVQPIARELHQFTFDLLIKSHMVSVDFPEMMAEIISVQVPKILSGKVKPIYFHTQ
Summary of the method: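 Stimulation of an AR-responsive β-lactamase reporter in GripTite HEK293 cells was measured after 16 h compound exposure at 37 °C, via CCF4 fluorescence after 2 h RT. EC50 from Hill fits, normalized to R1881 at 30 nM.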

[7] = target: Androgen receptor (Homo sapiens) (UniProt P10275); test: qHTS assay for small molecule antagonists of androgen receptor signaling (AID 588516; active = well fitted curve in the direction sought with a large enough effect in the signal ratio, with a control signal flat, not every such curve was filed as active; the % refers to the signal ratio; also: potency is read from the fitted curve at half-maximal effect)
Summary of the method: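 Antagonist mode: inhibition of R1881-stimulated (10 nM final) bla reporter in GeneBLAzer AR HEK 293 cells, 16 h at 37C, compounds titrated. IC50 and efficacy from Hill-equation fits of 405/460–530 nm FRET ratios.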

[8] = target: Bile acid receptor (Homo sapiens) (UniProt Q96RI1); test: qHTS assay for small molecule antagonists of farnesoid X receptor signaling (AID 588526); also: % is scaled to controls: 0 for no effect and ±100 for the full control effect
Bile acid receptor (Homo sapiens), sequence (Q96RI1 whole entry, looked up): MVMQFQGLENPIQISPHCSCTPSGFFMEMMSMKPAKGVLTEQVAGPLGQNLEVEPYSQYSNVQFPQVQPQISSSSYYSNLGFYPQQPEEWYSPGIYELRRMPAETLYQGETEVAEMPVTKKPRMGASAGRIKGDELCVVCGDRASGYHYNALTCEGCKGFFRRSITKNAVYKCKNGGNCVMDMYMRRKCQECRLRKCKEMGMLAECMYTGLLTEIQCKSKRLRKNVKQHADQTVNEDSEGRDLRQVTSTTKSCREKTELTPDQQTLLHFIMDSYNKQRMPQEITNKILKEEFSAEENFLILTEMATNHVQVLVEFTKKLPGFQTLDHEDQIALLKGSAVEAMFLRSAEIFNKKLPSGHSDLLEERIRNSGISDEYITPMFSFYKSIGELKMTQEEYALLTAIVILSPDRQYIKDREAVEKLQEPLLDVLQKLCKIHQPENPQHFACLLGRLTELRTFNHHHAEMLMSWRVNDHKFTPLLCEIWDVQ
Summary of the method: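 Beta-lactamase reporter antagonist mode: HEK293T FXR-UAS-bla cells, titrated compound, CDCA stimulation, 16 h 37 C, CCF4 dye 2 h RT. Data normalized to CDCA 50 uM and DMSO; Hill-fit IC50.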

[9] = target: Bile acid receptor (Homo sapiens) (UniProt Q96RI1); test: qHTS assay for small molecule agonists of farnesoid X receptor signaling (AID 588527); details: HEK293T FXR-UAS-bla, beta-lactamase ratio, 16 h; stronger effect = higher value;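 also: 0% = vehicle basal and 100% = reference agonist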
Summary of the method: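 FXR-UAS-bla HEK293T cells (10% dialyzed FBS) preincubated 5-7 h at 37 C, then compounds at up to 92 uM for 16 h at 37 C. CCF4 beta-lactamase read-out after 2 h RT. Normalized to chenodeoxycholic acid (100 uM) and DMSO; Hill fit gave EC50 and efficacy.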

[10] = qHTS assay for small molecule antagonists of peroxisome proliferator-activated receptor delta signaling (AID 588535; active = well fitted inhibition curve with a large enough effect in the signal ratio, with a control signal flat, not every such curve was filed as active; the % refers to the signal ratio;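 as to max response: cells co-treated with a PPAR-delta agonist as stimulator during compound exposure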); details: HEK293T PPARd-UAS-bla, beta-lactamase FRET ratio, 18 h; 460 nm channel
Summary of the method: (§1)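 Antagonist-mode qHTS using GeneBLAzer PPAR-delta-UAS-bla HEK293T cells; compound exposure 18 hrs at 37 C over a titration. Ratiometric CCF4 fluorescence at 460/530 nm; concentration-response points fitted to the Hill equation.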

[11] = target: Peroxisome proliferator-activated receptor delta (Homo sapiens) (UniProt Q03181); test: as above
Peroxisome proliferator-activated receptor delta (Homo sapiens), sequence (Q03181 whole entry, looked up): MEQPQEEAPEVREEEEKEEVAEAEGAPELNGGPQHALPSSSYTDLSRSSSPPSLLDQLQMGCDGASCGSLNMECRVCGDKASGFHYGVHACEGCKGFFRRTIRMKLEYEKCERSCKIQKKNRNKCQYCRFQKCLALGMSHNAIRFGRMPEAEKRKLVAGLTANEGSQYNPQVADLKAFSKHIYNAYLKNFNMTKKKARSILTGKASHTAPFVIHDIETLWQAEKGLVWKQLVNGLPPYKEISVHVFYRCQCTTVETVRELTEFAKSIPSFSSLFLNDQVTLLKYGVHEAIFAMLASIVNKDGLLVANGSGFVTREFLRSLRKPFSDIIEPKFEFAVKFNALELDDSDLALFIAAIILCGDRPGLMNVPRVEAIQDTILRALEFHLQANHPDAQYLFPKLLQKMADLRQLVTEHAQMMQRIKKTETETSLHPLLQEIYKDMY
Summary of the method: as §1

[12] = target: Peroxisome proliferator-activated receptor gamma (Homo sapiens) (UniProt P37231); test: qHTS assay for small molecule agonists of peroxisome proliferator-activated receptor gamma signaling (AID 588536; active = well fitted curve in the direction sought with a large enough effect in the signal ratio, with a control signal flat, not every such curve was filed as active; the % refers to the signal ratio;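 also: 0% = DMSO basal wells and 100% = rosiglitazone at 2 µM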)
Peroxisome proliferator-activated receptor gamma (Homo sapiens), sequence (P37231 whole entry, looked up): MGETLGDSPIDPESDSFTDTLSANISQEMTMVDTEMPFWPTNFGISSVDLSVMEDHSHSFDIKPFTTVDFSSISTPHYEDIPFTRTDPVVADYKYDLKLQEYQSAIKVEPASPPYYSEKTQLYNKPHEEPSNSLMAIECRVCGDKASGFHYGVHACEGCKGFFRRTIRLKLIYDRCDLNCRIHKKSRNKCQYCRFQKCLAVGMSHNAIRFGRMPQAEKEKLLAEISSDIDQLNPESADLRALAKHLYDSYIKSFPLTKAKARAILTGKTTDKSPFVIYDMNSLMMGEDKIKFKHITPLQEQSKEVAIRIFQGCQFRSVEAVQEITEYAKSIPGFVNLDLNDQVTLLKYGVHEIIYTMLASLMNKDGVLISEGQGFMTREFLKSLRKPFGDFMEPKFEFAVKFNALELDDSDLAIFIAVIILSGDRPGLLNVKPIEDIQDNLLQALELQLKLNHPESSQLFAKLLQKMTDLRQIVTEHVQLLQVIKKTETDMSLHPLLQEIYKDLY
Summary of the method: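 Cells were plated and held 6–6.5 h at 37 C, then compounds were added as a titration series. After a further 16 h, CCF4 dye was loaded for 2 h at room temperature and emission at 460/530 nm recorded.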

[13] = target: Peroxisome proliferator-activated receptor gamma (Homo sapiens) (UniProt P37231); test: qHTS assay for small molecule antagonists of peroxisome proliferator-activated receptor gamma signaling (AID 588537; active = well fitted inhibition curve with a large enough effect in the signal ratio, with a control signal flat, not every such curve was filed as active; the % refers to the signal ratio;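 also: reporter cells co-stimulated with 50 nM rosiglitazone agonist during compound treatment; % of control where 0% means no effect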)
Summary of the method: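 Cell-based beta-lactamase assay; GW9662 served as the antagonist control. Stimulation used rosiglitazone, final 50 nM, 16 h, 37 C.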

[14] = target: Vitamin D3 receptor (Homo sapiens) (UniProt P11473); test: qHTS assay for small molecule antagonists of vitamin D receptor signaling (AID 588541);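 also: receptor activated by calcitriol during compound treatment; % is scaled to controls: 0 for no effect and ±100 for the full control effect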
Vitamin D3 receptor (Homo sapiens), sequence (P11473 whole entry, looked up): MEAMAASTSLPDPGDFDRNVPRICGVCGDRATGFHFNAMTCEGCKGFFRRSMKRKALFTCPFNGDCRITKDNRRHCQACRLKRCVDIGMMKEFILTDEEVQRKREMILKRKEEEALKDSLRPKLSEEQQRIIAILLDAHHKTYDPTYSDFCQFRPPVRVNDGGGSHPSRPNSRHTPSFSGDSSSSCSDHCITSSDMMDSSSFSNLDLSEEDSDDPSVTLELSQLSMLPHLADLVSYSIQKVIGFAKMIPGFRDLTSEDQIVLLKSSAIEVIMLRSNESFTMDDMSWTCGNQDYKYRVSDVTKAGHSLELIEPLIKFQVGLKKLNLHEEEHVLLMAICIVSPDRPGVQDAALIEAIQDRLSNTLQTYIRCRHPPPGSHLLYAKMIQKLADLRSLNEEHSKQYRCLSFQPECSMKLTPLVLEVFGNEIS
Summary of the method: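 Antagonist-mode beta-lactamase reporter assay: HEK293T VDR-UAS-bla cells were exposed to titrated compound alongside 1-alpha,25-dihydroxyvitamin D3 at 3 nM final for 16 h. Values were normalized to the 50 nM agonist control and DMSO basal, with IC50 and efficacy from Hill equation fits.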

[15] = target: Vitamin D3 receptor (Homo sapiens) (UniProt P11473); test: qHTS assay for small molecule agonists of vitamin D receptor signaling (AID 588543);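 also: 0% = DMSO basal and 100% = reference agonist control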
Summary of the method: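 Agonist-mode beta-lactamase reporter: HEK293T VDR-UAS-bla cells in charcoal-stripped 2% FBS, compound series 16 h 37 C, CCF4 2 h RT. EC50 from Hill fit, scaled against DMSO and 50 nM calcitriol control.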

[16] = target: Thyroid hormone receptor beta (Homo sapiens) (UniProt P10828); test: qHTS assay for small molecule agonists of thyroid hormone receptor beta signaling (AID 588545);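 also: 0% = DMSO only and 100% = 10 nM T3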
Thyroid hormone receptor beta (Homo sapiens), sequence (P10828 whole entry, looked up): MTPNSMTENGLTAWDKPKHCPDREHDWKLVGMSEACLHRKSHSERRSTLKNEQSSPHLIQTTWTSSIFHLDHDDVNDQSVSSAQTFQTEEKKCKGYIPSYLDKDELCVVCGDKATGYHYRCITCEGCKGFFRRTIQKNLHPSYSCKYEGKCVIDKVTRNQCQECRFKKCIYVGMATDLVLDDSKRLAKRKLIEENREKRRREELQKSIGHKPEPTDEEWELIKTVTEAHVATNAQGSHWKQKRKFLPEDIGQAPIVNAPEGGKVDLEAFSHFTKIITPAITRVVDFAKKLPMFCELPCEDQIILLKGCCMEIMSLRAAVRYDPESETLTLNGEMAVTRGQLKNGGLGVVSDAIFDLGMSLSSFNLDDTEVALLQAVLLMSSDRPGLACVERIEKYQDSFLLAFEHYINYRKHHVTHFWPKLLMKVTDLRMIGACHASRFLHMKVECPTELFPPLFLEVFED
Summary of the method: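 TR-UAS-bla GripTite HEK 293 cells (2500/well, medium with 2% charcoal/dextran FBS) were treated in agonist mode for 18 h at 37 C, titrated. Beta-lactamase was read by CCF4 ratio after 2 h; normalized to 10 nM T3 (100%) and DMSO, Hill-fitted for EC50 and efficacy.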

[17] = qHTS assay for small molecule antagonists of retinoid X receptor alpha signaling (AID 588546; active = well fitted inhibition curve with a large enough effect in the signal ratio, with a control signal flat, not every such curve was filed as active; the % refers to the signal ratio;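 also: cells stimulated with 9-cis-retinoic acid as agonist; % is scaled to controls: 0 for no effect and ±100 for the full control effect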); details: HEK293T RXRa-UAS-bla, beta-lactamase ratio, antagonist mode; measured here: W530 green channel, cytotoxicity proxy
Summary of the method: (§2)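 Beta-lactamase reporter inhibition, read as CCF4 fluorescence ratio (ex 405, em 460/530 nm) after 2 h at RT. HEK293T UAS-bla cells, 2500/well, were stimulated with 9-cis-RA at 500 or 100 nM final alongside test compound for 18 h at 37 C.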

[18] = target: Retinoic acid receptor RXR-alpha (Homo sapiens) (UniProt P19793); test: as above; details: HEK293T RXRa-UAS-bla, beta-lactamase ratio, antagonist mode
Retinoic acid receptor RXR-alpha (Homo sapiens), sequence (P19793 whole entry, looked up): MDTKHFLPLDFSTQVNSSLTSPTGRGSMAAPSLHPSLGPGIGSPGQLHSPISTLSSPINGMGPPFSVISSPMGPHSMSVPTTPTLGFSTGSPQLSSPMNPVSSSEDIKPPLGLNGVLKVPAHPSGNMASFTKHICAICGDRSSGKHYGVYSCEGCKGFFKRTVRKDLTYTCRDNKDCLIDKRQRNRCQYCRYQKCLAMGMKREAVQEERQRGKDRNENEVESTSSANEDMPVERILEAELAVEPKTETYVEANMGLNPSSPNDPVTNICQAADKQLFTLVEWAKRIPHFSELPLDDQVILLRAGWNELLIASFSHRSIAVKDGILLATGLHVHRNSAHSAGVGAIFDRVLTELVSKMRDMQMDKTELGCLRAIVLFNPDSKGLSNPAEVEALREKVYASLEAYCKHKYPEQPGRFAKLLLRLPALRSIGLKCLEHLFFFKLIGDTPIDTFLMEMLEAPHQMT
Summary of the method: as §2

[19] = qHTS assay for small molecule agonists of the antioxidant response element (ARE) signaling pathway (AID 651741; active = well fitted activation curve with a large enough effect in the signal ratio; the % refers to the signal ratio; also: potency is read from the fitted curve at half-maximal effect)
Summary of the method: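 Agonist activity is measured as ARE-driven beta-lactamase expression in a stable HepG2 reporter line, using 16 h compound treatment at 37 C and a FRET substrate fluorescence readout after 2 h.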

[20] = qHTS assay for small molecule activators of the p53 signaling pathway (AID 651743; active = well fitted activation curve with a large enough effect in the signal ratio, not every such curve was filed as active; the % refers to the signal ratio; also: % of control where 0% means no effect); details: HCT-116 p53RE-bla, beta-lactamase FRET ratio, 16 h; activation: stronger effect = higher value
Summary of the method: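 A beta-lactamase reporter under p53 response element control, stably carried by HCT-116 cells, reported pathway activation. Test compounds were applied for 16 hours at 37 C, and fluorescence was measured 2 hours after adding the B/G FRET substrate.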

[21] = qHTS assay for small molecule activators of the nuclear factor-kappa B (NF-kB) signaling pathway (AID 651749; active = well fitted activation curve with a large enough effect in the signal ratio; the % refers to the signal ratio; also: % of control where 0% means no effect); details: NF-kB-bla ME-180 cells, beta-lactamase FRET ratio, 16 h; activation: stronger effect = higher value
Summary of the method: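 FRET-based beta-lactamase detection in ME-180 cells reports NF-kB response-element-driven transcription following overnight (16 hr) compound treatment.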

[22] = qHTS assay for environmental chemicals that activate the Aryl hydrocarbon Receptor (AhR) signaling pathway (AID 651777; active = well fitted curve in the direction sought with a large enough effect; an effect the other way counts as inactive or inconclusive; also: % of control where 0% means no effect; nearly all actives have a fitted effect of over 15% in size); details: 1A2-DRE human hepatoma cells, luciferase, 24 h; activation: stronger effect = higher value
Summary of the method: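 Measured luciferase activity, read 30 min after One-Glo addition at room temperature, from human hepatoma cells bearing a dioxin response element–CYP1A2 promoter reporter and exposed to compound for 24 hr at 37 C.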

[23] = target: Peroxisome proliferator-activated receptor alpha (Homo sapiens) (UniProt Q07869); test: qHTS assay for small molecule agonists of the peroxisome proliferator-activated receptor alpha (PPARalpha) signaling pathway (AID 651778; active = well fitted curve in the direction sought with a large enough effect; an effect the other way counts as inactive or inconclusive; also: % of control where 0% means no effect); details: PathHunter PPARalpha complementation, chemiluminescence, 6 h; stronger effect = higher value
Peroxisome proliferator-activated receptor alpha (Homo sapiens), sequence (Q07869 whole entry, looked up): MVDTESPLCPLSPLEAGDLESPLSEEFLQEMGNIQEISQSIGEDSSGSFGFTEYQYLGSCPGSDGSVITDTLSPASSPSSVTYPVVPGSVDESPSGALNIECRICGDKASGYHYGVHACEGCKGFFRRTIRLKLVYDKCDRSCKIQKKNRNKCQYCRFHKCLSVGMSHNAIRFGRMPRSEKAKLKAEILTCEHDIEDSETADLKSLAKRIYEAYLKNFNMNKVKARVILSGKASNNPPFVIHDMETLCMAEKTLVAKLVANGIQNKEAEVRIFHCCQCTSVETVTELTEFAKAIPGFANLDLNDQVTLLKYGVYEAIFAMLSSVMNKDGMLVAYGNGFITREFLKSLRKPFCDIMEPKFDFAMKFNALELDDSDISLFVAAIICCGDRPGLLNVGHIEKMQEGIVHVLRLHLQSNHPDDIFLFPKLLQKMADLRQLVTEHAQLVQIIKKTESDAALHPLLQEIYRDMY
Summary of the method: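 Chemiluminescence from complemented enzyme reported PPARalpha activation in cells after 6 hr of compound treatment at 37 C. The detection reagent was incubated for 60 min at room temperature, and compounds were scored as agonists.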

[24] = qHTS assay for small molecule agonists of the antioxidant response element (ARE) signaling pathway measured by Nrf2-dependant transcriptional activity - cell viability counter screen (AID 720653; active = well fitted curve in the direction sought with a large enough effect in the repeat runs; an effect the other way counts as inactive or inconclusive; also: % is scaled to controls: 0 for no effect and ±100 for the full control effect); details: ARE-bla HepG2 viability, CellTiter-Glo ATP luminescence, 16 h; stronger effect = lower value
Summary of the method: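 Cytotoxicity counter screen: intracellular ATP quantified by CellTiter-Glo luminescence in the same ARE-bla HepG2 plates, after 16 h compound exposure and a 2 h beta-lactamase substrate step.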

[25] = qHTS assay for cell viability of HEK293 cells (AID 743288; active = well fitted curve in the direction sought with a large enough effect; an effect the other way counts as inactive or inconclusive; also: % is scaled to controls: 0 for no effect and ±100 for the full control effect; nearly all actives have a fitted effect of over 50% in size); details: ATP luminescence (CellTiter-Glo), 18 h; max response: stronger effect = lower value
Summary of the method: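 Readout is luciferase-coupled ATP content (CellTiter-Glo luminescence, 30 min room temperature) as a measure of metabolically competent cells. Parental HEK293 cells were plated 5 h or more before compound addition, then treated 18 h at 37 C.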

[26] = qHTS assay for cell viability of the p53RE-bla HCT-116 cell line (AID 743292; active = well fitted curve in the direction sought with a large enough effect; an effect the other way counts as inactive or inconclusive; also: % is scaled to controls: 0 for no effect and ±100 for the full control effect; nearly all actives have a fitted effect of over 55% in size)
Summary of the method: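 Intracellular ATP of p53RE-bla HCT-116 cells measured by luciferase luminescence following 16 h compound incubation at 37 C; DMSO-only wells served as vehicle controls.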

[27] = target: Glutathione peroxidase 1 (Homo sapiens) (UniProt P07203); test: Primary qHTS Assay for Inhibitors of Recombinant Selenoprotein Glutathione Peroxidase 1 (GPX1) (AID 1845191; active = well fitted curve in the direction sought with a large enough effect; an effect the other way counts as inactive or inconclusive; also: % is scaled to controls: 0 for no effect and ±100 for the full control effect; nearly all actives have a fitted effect of over 65% in size)
Glutathione peroxidase 1 (Homo sapiens), sequence (P07203 whole entry, looked up): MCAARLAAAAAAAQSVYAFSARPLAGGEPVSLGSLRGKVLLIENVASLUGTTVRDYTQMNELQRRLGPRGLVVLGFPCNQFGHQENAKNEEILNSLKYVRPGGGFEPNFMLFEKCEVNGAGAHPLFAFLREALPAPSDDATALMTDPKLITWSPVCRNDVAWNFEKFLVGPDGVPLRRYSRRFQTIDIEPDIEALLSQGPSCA
Summary of the method: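 NADPH consumption tracked by fluorescence at 340/450 nm between t=0 and t=15 min, room temperature. Final mix: 10 nM GPX1, 100 nM glutathione reductase, 1 mM GSH, 0.5 mM NADPH, 0.5 mM cumene hydroperoxide, 0.01% BSA; 30 min compound–enzyme preincubation.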

[28] = target: Phospholipid hydroperoxide glutathione peroxidase GPX4 (Homo sapiens) (UniProt P36969); test: Primary qHTS Assay for Inhibitors of Recombinant Selenoprotein Glutathione Peroxidase 4 (GPX4) (AID 1845192; active = well fitted curve in the direction sought with a large enough effect; an effect the other way counts as inactive or inconclusive; also: % is scaled to controls: 0 for no effect and ±100 for the full control effect; nearly all actives have a fitted effect of over 65% in size)
Phospholipid hydroperoxide glutathione peroxidase GPX4 (Homo sapiens), sequence (P36969 whole entry, looked up): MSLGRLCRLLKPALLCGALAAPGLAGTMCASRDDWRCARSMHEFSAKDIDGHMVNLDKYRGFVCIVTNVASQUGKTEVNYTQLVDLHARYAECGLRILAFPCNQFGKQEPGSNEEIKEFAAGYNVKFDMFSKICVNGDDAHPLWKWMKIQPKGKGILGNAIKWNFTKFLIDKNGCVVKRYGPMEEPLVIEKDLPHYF
Summary of the method: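 NADPH consumption followed by fluorescence at 340/450 nm, t=0 and after 15 min at room temperature. Reaction started with cumene hydroperoxide (0.5 mM final) after 30 min compound–GPX4 preincubation; final 200 nM GPX4, 100 nM GR, 1 mM GSH, 0.5 mM NADPH.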

COc1cc(C[C@@H]2NCCc3cc(O)c(O)cc32)cc(OC)c1OC
-18.7%: activity change, negative = inhibition [5]
inactive: Potency [1] | Potency [2] | Potency [3] | Potency [4]

Cc1ccc(S(=O)(=O)O)cc1
-13.7%: activity change, negative = inhibition [5]
inactive: Potency [1] | Potency [2] | Potency [3] | Potency [4]

NC(=O)[C@@H]1C[C@]2(NC(=O)NC2=O)c2cc(F)ccc2O1
-14.3%: activity change, negative = inhibition [5]
inactive: Potency [1] | Potency [2] | Potency [3] | Potency [4]

O=C1CCC(=O)N1CO
inactive: Potency [1] | Potency [2] | Potency [3] | Potency [4] | Potency [5]

CC(=O)OCC1=C(C(=O)O)N2C(=O)[C@@H](NC(=O)[C@H](N)c3ccccc3)[C@H]2SC1
inactive: Potency [1] | Potency [2] | Potency [3] | Potency [4]
-7.18%: activity change, negative = inhibition [5]

CCN(CC)CCOc1ccc2nc(N(C)C)sc2c1
inactive: Potency [1] | Potency [2] | Potency [3] | Potency [4]
-8.36% [at 114 µM]: activity change, negative = inhibition [5]

Cc1oc(-c2ccccc2)nc1CCOc1ccc(CC2C(=O)NOC2=O)cc1 (stereo not drawn)
-23.4%: activity change, negative = inhibition [5]
inactive: Potency [1] | Potency [2] | Potency [3] | Potency [4]

CC(COc1ccc(Oc2ccccc2)cc1)Oc1ccccn1 (stereo not drawn)
inactive and 39.8 µM (active): Potency [7]
-19.9% and -8.14%: max response [17]
11.7% and -13.8%: max response [10]
inactive: activation [6] -2.33% | outcome [8] | activation [9] 0.631% and 1.01% | Potency [11] | outcome [12] | Potency [13] | outcome [14] | outcome [15] | outcome [16] | max response [18] -8.09% and -10.1% | activation [20] -3.04% and -2.31% | activation [21] -1.12% and 0.467% | activation [22] 13% | max response [23] -1.27% and -0.944% | max response [24] 2.4% and -4.17% | max response [25] -1.69% and -16.3% | Potency [26] | Potency [1] | Potency [2] | Potency [3] | Potency [4] | Potency [27] | Potency [28]
active: Potency [19] 48.6 µM and 27.3 µM
-5.43%: activity change, negative = inhibition [5]

— PubChem BioAssay (NCATS)
